Records with an inconclusive call do not appear. Activity calls are given as the source filed them. How the source made its calls, unless noted: active means hit-call score of the fitted dose curve at least 0.9, where 1 is the maximum; inconclusive means response in the unintended direction; inactive means score below 0.9.
Tests used:
[1] = ATG_TCF_b_cat_CIS: Attagene CIS-FACTORIAL HepG2 Assay for human T-Cell-Factor with beta-catenin (TCF/b-cat) (AID 2282965; active means hit-call score of the fitted dose curve at least 0.9, where 1 is the maximum; inactive means score below 0.9); conditions: HepG2 TCF/beta-catenin cis-reporter transcription, actives raise or lower the signal
Method in brief: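 Measured: reporter mRNA in HepG2 transiently transfected with cis-promoter reporter units, 24 h after chemical addition. Fitting was bidirectional, DMSO as negative control.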

[2] = ATG_TAL_CIS: Attagene CIS-FACTORIAL HepG2 Assay for human TAL Basal Promoter (AID 2282966; active means hit-call score of the fitted dose curve at least 0.9, where 1 is the maximum; inactive means score below 0.9;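 further: background control endpoint measuring basal TAL promoter reporter mRNA not a specific factor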); conditions: HepG2 Attagene cis-factorial TAL promoter reporter; actives raise or lower the signal
Method in brief: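 Basal-promoter background-control endpoint from a multiplexed HepG2 reporter panel. Cells were exposed 24 h, then reporter mRNA was read by RT-PCR/CE fluorescence and fitted in both directions relative to DMSO.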

[3] = ATG_VDRE_CIS: Attagene CIS-FACTORIAL HepG2 Assay for human Vitamin D Receptor Element (VDRE) (AID 2282968; active means hit-call score of the fitted dose curve at least 0.9, where 1 is the maximum; inactive means score below 0.9); conditions: HepG2 VDRE cis-reporter transcription, actives raise or lower the signal
Method in brief: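 Measures endogenous factor activity through cis-element-driven reporter transcripts in transiently transfected HepG2. Cells are treated 24 h; reporter mRNA is quantified by RT-PCR and capillary electrophoresis; fitting is bidirectional.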

[4] = biological target: Estrogen receptor (Homo sapiens) (UniProt P03372); assay: ATG_ERa_TRANS: Attagene TRANS-FACTORIAL HepG2 Assay for human Estrogen Receptor alpha (ERa) (AID 2282970); conditions: HepG2 Attagene TRANS ERa GAL4 reporter, mRNA
Estrogen receptor (Homo sapiens), sequence (P03372 whole entry, looked up, the tested form may be a part): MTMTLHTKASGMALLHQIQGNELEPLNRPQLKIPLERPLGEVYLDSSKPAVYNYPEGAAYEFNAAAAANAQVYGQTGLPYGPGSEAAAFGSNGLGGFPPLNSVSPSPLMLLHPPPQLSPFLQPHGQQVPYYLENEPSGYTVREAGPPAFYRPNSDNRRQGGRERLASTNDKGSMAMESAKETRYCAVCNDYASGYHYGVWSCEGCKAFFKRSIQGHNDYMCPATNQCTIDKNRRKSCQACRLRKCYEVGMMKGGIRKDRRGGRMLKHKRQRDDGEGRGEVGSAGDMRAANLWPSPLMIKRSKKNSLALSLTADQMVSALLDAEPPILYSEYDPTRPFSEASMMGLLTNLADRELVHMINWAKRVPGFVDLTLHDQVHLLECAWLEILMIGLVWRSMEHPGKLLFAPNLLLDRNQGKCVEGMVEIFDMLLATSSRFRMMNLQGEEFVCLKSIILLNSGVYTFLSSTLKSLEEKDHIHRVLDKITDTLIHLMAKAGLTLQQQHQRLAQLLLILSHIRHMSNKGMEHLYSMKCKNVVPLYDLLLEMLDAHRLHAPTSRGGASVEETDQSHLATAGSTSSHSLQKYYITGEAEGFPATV
Method in brief: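 Gal4-fusion ERa transactivation, measured as reporter transcript level in transiently transfected HepG2 cells. Exposure 24 h; RT-PCR plus capillary electrophoresis with fluorescence detection.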

[5] = biological target: X-box-binding protein 1 (Homo sapiens) (UniProt P17861); assay: ATG_Xbp1_CIS: Attagene CIS-FACTORIAL HepG2 Assay for human X-box Binding Protein 1 (XBP1) (AID 2282972; active means hit-call score of the fitted dose curve at least 0.9, where 1 is the maximum; inactive means score below 0.9); conditions: HepG2 XBP1 cis-element reporter, Attagene multiplex; actives raise or lower the signal
X-box-binding protein 1 (Homo sapiens), sequence (P17861 whole entry, looked up): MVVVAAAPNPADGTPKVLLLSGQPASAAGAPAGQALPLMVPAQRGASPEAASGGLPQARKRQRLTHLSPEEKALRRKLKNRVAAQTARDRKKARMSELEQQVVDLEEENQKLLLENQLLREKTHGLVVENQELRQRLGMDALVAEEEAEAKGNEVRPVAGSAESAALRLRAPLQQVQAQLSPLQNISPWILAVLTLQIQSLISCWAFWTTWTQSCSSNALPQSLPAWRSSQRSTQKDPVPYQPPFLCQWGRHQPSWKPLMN
Method in brief: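 Multiplexed cis-reporter readout in transfected HepG2 liver cells. Exposure lasted 24 hours. Activity in either direction was fitted against DMSO as negative control and baseline.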

[6] = ATG_M_06_TRANS: Attagene TRANS-FACTORIAL HepG2 Assay for M06 Transcription Factor (Internal Marker) (AID 2282983); conditions: HepG2 Attagene TRANS M06 internal marker reporter
Method in brief: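 mRNA levels of a reporter transcript, quantified as FAM fluorescence on capillary electrophoresis, served as readout. HepG2 cells expressing exogenous GAL4-chimera reporter constructs were exposed for 24 h. Gain of signal over DMSO was evaluated.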

[7] = ATG_M_32_TRANS: Attagene TRANS-FACTORIAL HepG2 Assay for M32 Transcription Factor (Internal Marker) (AID 2282984); conditions: HepG2 Attagene TRANS M32 internal marker reporter
Method in brief: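 Cell-based TRANS-format assay in HepG2: exogenous chimeric GAL4 reporter units transiently expressed, compounds applied 24 h. Reporter mRNA detected by RT-PCR plus capillary electrophoresis; this readout is an internal background marker.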

[8] = biological target: Nuclear receptor subfamily 4 group A member 2 (Homo sapiens) (UniProt P43354); assay: ATG_NURR1_TRANS: Attagene TRANS-FACTORIAL HepG2 Assay for human Nuclear Receptor Related Protein 1 (NURR1) (AID 2282985); conditions: HepG2 Attagene TRANS reporter, mRNA readout
Nuclear receptor subfamily 4 group A member 2 (Homo sapiens), sequence (P43354 whole entry, looked up, the tested form may be a part): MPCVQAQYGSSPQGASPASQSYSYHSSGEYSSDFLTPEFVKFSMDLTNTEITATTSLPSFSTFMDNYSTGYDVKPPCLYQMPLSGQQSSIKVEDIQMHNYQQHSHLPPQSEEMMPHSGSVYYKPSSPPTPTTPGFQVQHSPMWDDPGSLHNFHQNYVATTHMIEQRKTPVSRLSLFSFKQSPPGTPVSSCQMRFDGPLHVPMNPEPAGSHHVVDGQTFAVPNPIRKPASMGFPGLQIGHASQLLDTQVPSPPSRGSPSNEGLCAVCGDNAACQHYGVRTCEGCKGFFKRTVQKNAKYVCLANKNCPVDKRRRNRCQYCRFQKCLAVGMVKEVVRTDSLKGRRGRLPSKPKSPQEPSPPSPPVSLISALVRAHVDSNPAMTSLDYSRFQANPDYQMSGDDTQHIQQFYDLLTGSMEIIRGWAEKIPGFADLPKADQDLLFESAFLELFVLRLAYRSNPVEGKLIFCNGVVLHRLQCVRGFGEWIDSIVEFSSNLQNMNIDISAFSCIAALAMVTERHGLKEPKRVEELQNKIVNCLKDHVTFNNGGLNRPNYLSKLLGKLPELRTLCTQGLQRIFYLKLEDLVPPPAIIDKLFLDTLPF
Method in brief: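 Measures transcriptional activation by an exogenous NR-Gal4 chimera in transfected HepG2 liver cells. After 24 h, reporter RNA is reverse-transcribed, amplified and resolved by capillary electrophoresis; DMSO defines baseline.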

[9] = biological target: Transcriptional activator Myb (Homo sapiens) (UniProt P10242); assay: ATG_Myb_CIS: Attagene CIS-FACTORIAL HepG2 Assay for human Myeloblastosis (Myb) Proto-Oncogene Transcription Factor (AID 2282986; active means hit-call score of the fitted dose curve at least 0.9, where 1 is the maximum; inactive means score below 0.9); conditions: HepG2 Attagene CIS-FACTORIAL Myb reporter transcription; actives raise or lower the signal
Transcriptional activator Myb (Homo sapiens), sequence (P10242 whole entry, looked up): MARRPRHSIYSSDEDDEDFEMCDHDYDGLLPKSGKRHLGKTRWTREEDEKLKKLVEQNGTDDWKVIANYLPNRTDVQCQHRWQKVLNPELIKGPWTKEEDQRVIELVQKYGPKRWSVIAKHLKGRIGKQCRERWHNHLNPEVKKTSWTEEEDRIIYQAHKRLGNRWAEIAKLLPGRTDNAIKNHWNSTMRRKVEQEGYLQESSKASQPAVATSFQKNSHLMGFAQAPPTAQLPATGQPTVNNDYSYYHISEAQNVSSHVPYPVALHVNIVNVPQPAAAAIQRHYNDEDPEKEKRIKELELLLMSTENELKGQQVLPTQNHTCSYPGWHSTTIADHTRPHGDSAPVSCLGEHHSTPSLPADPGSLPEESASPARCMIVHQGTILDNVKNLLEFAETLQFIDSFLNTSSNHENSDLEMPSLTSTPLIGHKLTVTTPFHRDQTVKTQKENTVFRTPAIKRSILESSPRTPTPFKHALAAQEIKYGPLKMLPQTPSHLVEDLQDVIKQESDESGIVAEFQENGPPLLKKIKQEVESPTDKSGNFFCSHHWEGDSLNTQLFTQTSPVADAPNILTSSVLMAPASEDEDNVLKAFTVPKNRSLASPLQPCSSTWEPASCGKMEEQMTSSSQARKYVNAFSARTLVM
Method in brief: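 Transiently transfected HepG2 cells, treated 24 h. Reporter mRNA quantified by RT-PCR/capillary electrophoresis; bidirectional fit relative to DMSO.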

[10] = biological target: Nuclear receptor subfamily 1 group I member 3 (Homo sapiens) (UniProt Q14994); assay: ATG_CAR_TRANS: Attagene TRANS-FACTORIAL HepG2 Assay for human Constitutive Androstane Receptor (CAR) (AID 2282969); conditions: HepG2 Attagene TRANS-FACTORIAL CAR reporter;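 further: activators raise reporter mRNA above DMSO so AC50 marks induction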
Nuclear receptor subfamily 1 group I member 3 (Homo sapiens), sequence (Q14994 whole entry, looked up, the tested form may be a part): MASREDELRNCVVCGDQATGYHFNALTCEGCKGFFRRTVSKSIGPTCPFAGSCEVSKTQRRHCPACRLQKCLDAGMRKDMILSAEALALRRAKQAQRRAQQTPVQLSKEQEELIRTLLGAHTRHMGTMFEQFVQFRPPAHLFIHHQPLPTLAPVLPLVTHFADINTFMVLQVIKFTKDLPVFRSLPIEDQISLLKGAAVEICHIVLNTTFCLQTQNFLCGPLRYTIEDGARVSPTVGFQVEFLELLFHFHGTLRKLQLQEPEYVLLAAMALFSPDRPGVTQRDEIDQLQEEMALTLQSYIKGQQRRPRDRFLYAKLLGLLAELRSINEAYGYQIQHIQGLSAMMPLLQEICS
Method in brief: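 Signal is reporter mRNA induction relative to DMSO, measured 24 h after dosing by RT-PCR with fluorescent primer extension and capillary electrophoresis. Human HepG2 liver cells carried transiently transfected chimeric NR-Gal4/GAL4-UAS reporter constructs.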

[11] = ATG_GAL4_TRANS: Attagene TRANS-FACTORIAL HepG2 Assay for GAL4 (Internal Marker) (AID 2282976); conditions: HepG2 Attagene TRANS GAL4 internal marker reporter
Method in brief: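 Background-control readout: GAL4-UAS reporter transcript in transiently transfected HepG2 cells after 24 h compound exposure. Measured by RT-PCR, 6-FAM primer extension, HpaI digest and capillary electrophoresis; gain-of-signal fit versus DMSO.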

[12] = biological target: Glucocorticoid receptor (Homo sapiens) (UniProt P04150); assay: ATG_GR_TRANS: Attagene TRANS-FACTORIAL HepG2 Assay for human Glucocorticoid Receptor (GR) (AID 2282978); conditions: HepG2 Attagene TRANS GR reporter, mRNA transcription;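 further: activators score as hits since higher reporter transcript over DMSO is fitted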
Glucocorticoid receptor (Homo sapiens), sequence (P04150 whole entry, looked up, the tested form may be a part): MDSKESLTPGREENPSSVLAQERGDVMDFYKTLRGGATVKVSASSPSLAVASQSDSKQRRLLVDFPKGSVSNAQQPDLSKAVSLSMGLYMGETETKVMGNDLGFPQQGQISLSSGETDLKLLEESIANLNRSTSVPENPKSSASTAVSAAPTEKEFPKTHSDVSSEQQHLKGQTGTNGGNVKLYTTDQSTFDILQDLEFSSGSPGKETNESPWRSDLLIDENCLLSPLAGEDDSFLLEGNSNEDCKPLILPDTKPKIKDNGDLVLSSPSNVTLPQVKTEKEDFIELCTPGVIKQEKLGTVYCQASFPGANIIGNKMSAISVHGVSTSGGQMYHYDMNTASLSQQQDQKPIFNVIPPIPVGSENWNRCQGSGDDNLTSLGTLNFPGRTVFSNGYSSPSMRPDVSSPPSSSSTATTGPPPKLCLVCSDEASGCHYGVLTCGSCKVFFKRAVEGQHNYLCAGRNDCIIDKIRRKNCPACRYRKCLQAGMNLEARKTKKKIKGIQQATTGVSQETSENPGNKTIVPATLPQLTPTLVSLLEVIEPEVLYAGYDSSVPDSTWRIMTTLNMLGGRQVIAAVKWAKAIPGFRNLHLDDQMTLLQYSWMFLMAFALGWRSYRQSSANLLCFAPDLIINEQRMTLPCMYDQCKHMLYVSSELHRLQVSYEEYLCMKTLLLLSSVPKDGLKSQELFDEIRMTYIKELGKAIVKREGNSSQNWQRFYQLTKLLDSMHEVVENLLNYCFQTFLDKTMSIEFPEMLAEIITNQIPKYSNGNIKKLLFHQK
Method in brief: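 Reporter transcript levels, detected by fluorescence after RT-PCR and capillary electrophoresis, served as the endpoint. HepG2 cells bearing transfected GAL4-UAS reporters responsive to NR-GAL4 chimeras were incubated with compound 24 h; DMSO defined baseline.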

[13] = biological target: Bile acid receptor (Homo sapiens) (UniProt Q96RI1); assay: ATG_FXR_TRANS: Attagene TRANS-FACTORIAL HepG2 Assay for Farnesoid X Receptor (FXR) (AID 2282979); conditions: HepG2 Attagene TRANS FXR-GAL4 reporter transcription;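 further: hits raise reporter mRNA above DMSO so AC50 marks FXR activation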
Method in brief: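 HepG2 cells were transiently transfected with GAL4-UAS reporters driven by chimeric NR-Gal4 proteins and dosed for 24 h. Reporter mRNA was quantified by RT-PCR, fluorescent labelling, HpaI digestion and capillary electrophoresis, with gain of signal scored versus DMSO.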

[14] = biological target: Oxysterols receptor LXR-alpha (Homo sapiens) (UniProt Q13133); assay: ATG_LXRa_TRANS: Attagene TRANS-FACTORIAL HepG2 Assay for human Liver X Receptor alpha (LXRa) (AID 2282980); conditions: HepG2 Attagene TRANS reporter, LXRa transactivation
Oxysterols receptor LXR-alpha (Homo sapiens), sequence (Q13133 whole entry, looked up, the tested form may be a part): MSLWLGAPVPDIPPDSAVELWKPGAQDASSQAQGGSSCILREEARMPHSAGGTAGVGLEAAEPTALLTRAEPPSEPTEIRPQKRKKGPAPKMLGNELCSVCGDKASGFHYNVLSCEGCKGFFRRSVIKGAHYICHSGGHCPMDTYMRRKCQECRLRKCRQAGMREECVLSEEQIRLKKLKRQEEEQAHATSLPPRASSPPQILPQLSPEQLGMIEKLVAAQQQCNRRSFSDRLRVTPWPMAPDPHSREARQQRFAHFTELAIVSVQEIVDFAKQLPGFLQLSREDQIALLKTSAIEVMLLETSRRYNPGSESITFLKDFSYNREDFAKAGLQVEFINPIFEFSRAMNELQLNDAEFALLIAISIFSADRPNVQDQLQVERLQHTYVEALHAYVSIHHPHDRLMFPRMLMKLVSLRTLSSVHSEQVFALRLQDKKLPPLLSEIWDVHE
Method in brief: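 HepG2 cells transiently transfected with GAL4-UAS reporter units for chimeric NR-Gal4 proteins, exposed to chemicals for 24 h. Reporter mRNA quantified by RT-PCR and capillary electrophoresis; gain of signal fitted relative to DMSO.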

[15] = ATG_M_19_TRANS: Attagene TRANS-FACTORIAL HepG2 Assay for M19 Transcription Factor (Internal Marker) (AID 2282974); conditions: HepG2 Attagene TRANS-FACTORIAL M19 internal marker reporter
Method in brief: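 Reporter mRNA induction was measured in transfected HepG2 cells 24 h after dosing. Endpoint fitted upward relative to DMSO and serves as a background control within the multiplexed TRANS panel.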

[16] = biological target: Estrogen-related receptor gamma (Homo sapiens) (UniProt P62508); assay: ATG_ERRg_TRANS: Attagene TRANS-FACTORIAL HepG2 Assay for human Estrogen-Related Receptor gamma (ERRg) (AID 2282977); conditions: HepG2 Attagene TRANS reporter, ERRg transactivation;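 further: hits increase reporter signal over DMSO so potencies reflect activators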
Estrogen-related receptor gamma (Homo sapiens), sequence (P62508 whole entry, looked up, the tested form may be a part): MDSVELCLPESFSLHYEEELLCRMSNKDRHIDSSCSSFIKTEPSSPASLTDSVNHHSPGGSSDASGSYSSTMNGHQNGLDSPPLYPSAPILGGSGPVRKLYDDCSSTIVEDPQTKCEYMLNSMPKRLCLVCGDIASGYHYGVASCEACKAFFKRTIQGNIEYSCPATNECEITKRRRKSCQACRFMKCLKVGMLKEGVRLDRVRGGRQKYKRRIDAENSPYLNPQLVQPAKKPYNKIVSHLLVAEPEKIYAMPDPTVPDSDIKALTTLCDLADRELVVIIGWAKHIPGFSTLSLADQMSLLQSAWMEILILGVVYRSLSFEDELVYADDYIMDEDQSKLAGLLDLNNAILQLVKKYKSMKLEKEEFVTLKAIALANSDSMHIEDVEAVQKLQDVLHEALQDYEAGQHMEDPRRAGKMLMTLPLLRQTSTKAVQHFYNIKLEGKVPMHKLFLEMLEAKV
Method in brief: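 Exogenous NR-Gal4 chimera activity was assessed in HepG2 cells bearing transfected GAL4-UAS reporters. After 24 h dosing, total RNA underwent RT-PCR, fluorescent primer extension and HpaI digestion before capillary electrophoresis, with gain of signal scored against DMSO.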

[17] = biological target: Hepatocyte nuclear factor 4-alpha (Homo sapiens) (UniProt P41235); assay: ATG_HNF4a_TRANS: Attagene TRANS-FACTORIAL HepG2 Assay for human Hepatocyte Nuclear Factor 4 alpha (HNF4a) (AID 2282982); conditions: HepG2 HNF4a transactivation reporter, mRNA readout
Hepatocyte nuclear factor 4-alpha (Homo sapiens), sequence (P41235 whole entry, looked up): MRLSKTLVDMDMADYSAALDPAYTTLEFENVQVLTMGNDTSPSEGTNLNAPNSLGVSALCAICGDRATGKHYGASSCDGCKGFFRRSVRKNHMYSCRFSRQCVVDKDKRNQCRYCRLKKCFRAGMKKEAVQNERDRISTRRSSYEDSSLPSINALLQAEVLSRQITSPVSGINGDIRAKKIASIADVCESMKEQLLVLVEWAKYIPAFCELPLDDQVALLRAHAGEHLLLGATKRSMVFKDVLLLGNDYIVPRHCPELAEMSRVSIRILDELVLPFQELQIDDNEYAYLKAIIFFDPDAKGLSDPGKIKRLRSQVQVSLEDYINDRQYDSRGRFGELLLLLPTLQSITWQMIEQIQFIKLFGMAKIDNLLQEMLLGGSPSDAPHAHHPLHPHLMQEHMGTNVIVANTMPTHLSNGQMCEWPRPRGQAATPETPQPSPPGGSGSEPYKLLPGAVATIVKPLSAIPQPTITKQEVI
Method in brief: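 Multiplexed reporter assay: transfected HepG2, 24 h exposure, total RNA → oligo(dT) RT → PCR → 6-FAM extension → HpaI digest → CE fluorescence. DMSO = negative control.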

Question: Which results are given for `CCCCCCCOC(C)=O`?
Answer: outcome [1]: inactive; outcome [2]: inactive; outcome [3]: inactive; AC50 [4]: 17.6 µM (active); outcome [5]: inactive; outcome [6]: inactive; outcome [7]: inactive; outcome [8]: inactive; outcome [9]: inactive

Question: With `OC[C@H]1O[C@@H](O[C@H]2[C@H](O)[C@@H](O)[C@H](O)O[C@@H]2CO)[C@H](O)[C@@H](O)[C@H]1O` as the molecule, how does the outcome [1] read?
Answer: Its outcome is “inactive”.

Question: What about the outcome [2] of the same molecule?
Answer: The outcome was “inactive”.

Question: What about the outcome [10] of the same molecule?
Answer: The outcome was “inactive”.

Question: What about the outcome [4] of the same molecule?
Answer: Its outcome is “inactive”.

Question: And the outcome [5]?
Answer: The outcome was “inactive”.

Question: And the outcome [11]?
Answer: The outcome was “inactive”.

Question: And the outcome [12]?
Answer: The outcome was “inactive”.

Question: And the outcome [13]?
Answer: The outcome was “inactive”.

Question: What about the outcome [14] of the same molecule?
Answer: Its outcome is “inactive”.

Question: And the outcome [8]?
Answer: Its outcome is “inactive”.

Question: What about the outcome [9] of the same molecule?
Answer: The outcome was “inactive”.

Question: For `CCOc1ccc(NC(C)=O)cc1`, which outcome [1] is on record?
Answer: Its outcome is “inactive”.

Question: What about the outcome [2] of the same molecule?
Answer: The outcome was “inactive”.

Question: And the outcome [3]?
Answer: Its outcome is “inactive”.

Question: And the outcome [5]?
Answer: Its outcome is “inactive”.

Question: And the outcome [15]?
Answer: Its outcome is “inactive”.

Question: What about the outcome [16] of the same molecule?
Answer: Its outcome is “inactive”.

Question: What about the outcome [12] of the same molecule?
Answer: Its outcome is “inactive”.

Question: What about the outcome [14] of the same molecule?
Answer: Its outcome is “inactive”.

Question: And the outcome [17]?
Answer: Its outcome is “inactive”.

Question: And the outcome [7]?
Answer: Its outcome is “inactive”.

Question: And the outcome [9]?
Answer: The outcome was “inactive”.

Question: With `CCOC(=O)C=Cc1ccccc1` as the molecule, how does the outcome [1] read?
Answer: The outcome was “inactive”.

Question: And the outcome [2]?
Answer: The outcome was “inactive”.

Question: And the outcome [3]?
Answer: The outcome was “inactive”.

Question: What about the outcome [4] of the same molecule?
Answer: Its outcome is “inactive”.

Question: And the outcome [5]?
Answer: The outcome was “inactive”.

Question: What about the outcome [15] of the same molecule?
Answer: The outcome was “inactive”.

Question: What about the outcome [14] of the same molecule?
Answer: The outcome was “inactive”.

Question: And the outcome [7]?
Answer: The outcome was “inactive”.

Question: What about the outcome [8] of the same molecule?
Answer: The outcome was “inactive”.

Question: And the outcome [9]?
Answer: The outcome was “inactive”.

Question: For `Cc1cccc(O)c1`, which outcome [1] is on record?
Answer: The outcome was “inactive”.

Question: And the outcome [2]?
Answer: Its outcome is “inactive”.

Question: And the outcome [10]?
Answer: The outcome was “inactive”.

Question: What about the outcome [5] of the same molecule?
Answer: Its outcome is “inactive”.

Question: What about the outcome [16] of the same molecule?
Answer: Its outcome is “inactive”.

Question: What about the outcome [12] of the same molecule?
Answer: Its outcome is “inactive”.

Question: What about the outcome [6] of the same molecule?
Answer: The outcome was “inactive”.

Question: What about the outcome [7] of the same molecule?
Answer: Its outcome is “inactive”.

Question: And the outcome [8]?
Answer: Its outcome is “inactive”.

Question: And the outcome [9]?
Answer: The outcome was “inactive”.

From PubChem BioAssay (EPA / NIEHS)
